Holding throughout (assay): NCI-60 one-dose screen, 48 h (100 = growth as untreated, 0 = no growth, -100 = all killed)
What all share (conditions): 10 µM unless noted

Experiment [1] concerns NCI-H23 lung.
Experiment [2] deals with NCI-H226 lung.
Experiment [3] deals with NCI-H322M lung.
Experiment [4] deals with HOP-62 NSCLC.
Experiment [5] concerns NCI-H460 lung.
Experiment [6] has as its system HOP-92 NSCLC.
Experiment [7] concerns NCI-H522 lung.
For experiment [8], the system named is A549/ATCC NSCLC.
Experiment [9] relates to 786-0 renal.
In experiment [10] the test system is COLO 205 colon.
In experiment [11] the test system is DU-145 prostate.
Experiment [12] has as its system K-562 leukemia.
Experiment [13] has as its system MALME-3M melanoma.
The test system of experiment [14] is MDA-MB-231 breast.
Experiment [15] has as its system RXF 393 renal.
Experiment [16] has as its system SF-268 CNS.
Experiment [17] deals with SF-295 CNS.
For experiment [18], the system named is SF-539 CNS.
For experiment [19], the system named is UACC-257 melanoma.
Experiment [20] concerns M14 melanoma.

The panel holds about 83,000 compounds, 20% with a hit somewhere; the sample as a whole holds those more often.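 Results are percent growth after 48 hours of single-concentration exposure. 100 means growth as in untreated cells, lower positive values show inhibition; negative values down to -100 show cell death.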 A number with no mark means an inactive call. The source made the active and inactive calls. How the source made its calls: active means growth percent below 10; inactive means the rest.

In the case of `O=C(COc1ccc(/C=C2\C(=O)Nc3ccc(Cl)cc32)cc1)Nc1ccc(Cl)cc1`, the growth in experiment [1] was 59.7%; in experiment [2], 74%; in [3], 74.3%; in [4] it was 63.2%; in experiment [5] it was 23.7%; in experiment [6], 93.5%. Besides, the growth in experiment [7] was 45.3%; in experiment [8], 57%; in experiment [9] it was 68.3%; in experiment [10], 90.5%; in [11], 53.7%; in experiment [12] it was 28.2%. Further, the growth in experiment [13] was 81.2%; in [14] it was 76.6%; in [15] it was 75.4%; in experiment [16], 51.1%; in experiment [17], 59.2%; in [18] it was 75.3%. Further, the growth is 82.5% in experiment [19] and 7.47% (active) in experiment [20].

Consider `Cn1cc(C2=C(c3coc4cc(Br)ccc34)C(=O)NC2=O)c2ccccc21`, for which the growth in experiment [1] is 86.8%; in experiment [2], 74.8%; in experiment [3] it was 82.2%; in [4] it was 71%; in experiment [5], 98.6%; in [6] it was 93.4%. In addition, the growth in [7] is 72%; in experiment [8] it was 71.6%; in experiment [9] it was 83.7%; in experiment [10], 71.3%; in [11] it was 108%; in experiment [12], 27.4%. Besides, the growth in [13] is 104%; in experiment [14], 87.8%; in experiment [15] it was 66.3%; in experiment [16], 83.5%; in experiment [17], 86.9%; in experiment [18] it was 69.5%. Further, the growth in experiment [19] is 100%; in experiment [20], 68.7%.

As for `O=C(/C=C/c1ccc(Cl)c(Cl)c1)Nc1ncc(Cc2ccc(Cl)c(Cl)c2)s1`, the growth is 70.4% in experiment [1]; 70.7% in experiment [2]; 58.5% in [3]; 50.9% in experiment [4]; 28.3% in experiment [5]; 92.7% in [6]. Also, the growth is 40.4% in experiment [7]; 53.5% in experiment [8]; 78.8% in [9]; 4.63% (active) in [10]; 49.5% in experiment [11]; 15.3% in experiment [12]. In addition, the growth in experiment [13] was 79.8%; in experiment [14], 97.1%; in [15], 104%; in experiment [16], 61.4%; in experiment [17] it was 7.58% (active); in experiment [18] it was 60.5%. For the same compound, the growth in experiment [19] is 40.9%; in [20] it was -27.4% (active).

Turning to `CS(=O)(=O)c1ccc(/C(=N/N=C(N)N)c2ccc(Cl)cc2)cc1`, the growth in [1] is 95.4%; in experiment [2] it was 95.5%; in experiment [3], 94.9%; in experiment [4], 85.1%; in [5], 99.1%; in [6], 57.2%. Besides, the growth in experiment [7] was 77.4%; in [8] it was 99.2%; in experiment [9], 88.5%; in [10], 91.5%; in experiment [11], 101%; in experiment [12], 40.7%. Besides, the growth in experiment [13] was 81.6%; in experiment [14], 96.1%; in experiment [15] it was 82.6%; in [16], 80.7%; in experiment [17], 95.4%; in [18] it was 91.8%. Moreover, the growth in experiment [19] was 90.2%; in [20], 72.8%.

For `O=c1oc2ccc(-c3ccc(F)cc3F)cc2c(=O)n1-c1ccc(Br)cc1F`, the growth is 60% in experiment [1]; 77.8% in experiment [2]; 71.7% in experiment [3]; 82.9% in experiment [4]; 45.9% in [5]; -19.3% (active) in experiment [6]. Moreover, the growth in experiment [7] was 12.1%; in [8], 84.4%; in [9], 95.2%; in experiment [10], 121%; in experiment [11], 85.2%; in experiment [12] it was 45.4%. For the same compound, the growth in experiment [13] was 61.5%; in [14], 87%; in experiment [15], 80.8%; in [16] it was 58.6%; in experiment [17], 77.6%; in experiment [18], 74.3%. In addition, the growth is 48.1% in experiment [19] and 80.7% in [20].

For the compound `Cc1[nH]c(C(=O)Nc2ccccc2OCc2cccc(C(=O)NCCN)c2)cc1Cl`, the growth in experiment [1] was 102%; in experiment [2] it was 101%; in experiment [3], 92.9%; in [4] it was 103%; in experiment [5], 100%; in experiment [6] it was 84.5%. For the same compound, the growth in [7] was 95%; in experiment [8], 95.2%; in experiment [9], 81%; in [10] it was 102%; in experiment [11] it was 36.5%; in experiment [12] it was 2.16% (active). Also, the growth in [13] is 83.3%; in experiment [14], 96%; in experiment [15], 96.3%; in experiment [16], 88.3%; in [17], 101%; in experiment [18], 97.2%. Also, the results for the growth in [19] and in experiment [20] were 99.4% and 85.5%, respectively.

Consider `COc1ccc(C(C)=C(c2ccc(OCCN3CCCCCC3)cc2)c2ccc(OCCN3CCCCCC3)cc2)cc1`, for which the growth in experiment [1] is -40.3% (active); in experiment [2], -46.1% (active); in experiment [3], -11.7% (active); in experiment [4], -52.4% (active); in experiment [5], -57.2% (active); in experiment [6], -8.87% (active). Moreover, the growth in experiment [7] is -52% (active); in experiment [8] it was -35.9% (active); in experiment [9], -93.9% (active); in [10], -60.8% (active); in experiment [11], 6.1% (active); in [12], -32.5% (active). Further, the growth is -86.9% (active) in experiment [13]; -60.5% (active) in experiment [14]; -82.4% (active) in experiment [15]; 4.71% (active) in experiment [16]; -86% (active) in experiment [17]; -88.4% (active) in [18]. The growth in experiment [19] is -65.5% (active); in [20], -89.5% (active).

On to `COc1ccc(NC(=O)CCCCCCNC(=O)C(O)(O)C(F)(F)F)cc1`, for which the growth in [1] was 53.2%; in experiment [2] it was 84.1%; in [3], 66.1%; in experiment [4] it was 28.3%; in experiment [5], 40.2%; in experiment [6], 28.5%. In addition, the growth was 0.885% (active) in [7]; 46.3% in experiment [8]; 52.9% in experiment [9]; 9.56% (active) in experiment [10]; 28.7% in experiment [11]; 21.7% in [12]. Further, the growth was 18.8% in experiment [13]; 59.5% in experiment [14]; 0.972% (active) in experiment [15]; 56.5% in experiment [16]; 24.3% in experiment [17]; 48.7% in [18]. Moreover, the values for the growth in experiment [19] and in [20] were 48.7% and 49.6%, respectively.

The values above are taken from PubChem BioAssay (NCI).
